Structures are written as SMILES. Results filed as inconclusive are left out. Activity calls are given as the source filed them. Calls come from the whole dose curve; as a rule, active = well fitted inhibition curve with a large enough effect; inconclusive = small, poorly fitted or top-dose-only effect; inactive = no such curve, though single readings can be large or run the other way.

The experiment deals with Retinaldehyde dehydrogenase 3 (Homo sapiens) (UniProt P47895). Put plainly: qHTS for Inhibitors of the Aldehyde Dehydrogenase Family (ALDH1A3) Primary screen (AID 2061315).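 Note: plate controls were DMSO vehicle for no effect and reference inhibitor for full effect.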 Conditions: ALDH inhibition qHTS; series mostly up to 56 µM; activity change, negative = inhibition: at the top concentration. On the technique in general: qHTS replaces the single test concentration by a dilution series.
Take `Cc1ccccc1NC(=O)Nc1ccc(CC(=O)N(C)[C@@H](CC(C)C)C(=O)NCC[C@H](NC(=O)[C@@H]2CCCN2S(=O)(=O)c2cc(Cl)cc(Cl)c2)C(=O)O)cc1`: the “activity change, negative = inhibition” value is -2.94% [at 28 µM] (inactive).

With `COc1ccc2c(OCc3nnc4ccc(-c5ccccc5)nn34)ccnc2c1`, the “activity change, negative = inhibition” value is 1.03% (inactive). Same read-out and setting: as for `CC1=C2C(=O)C=C(CO)C2[C@H]2OC(=O)[C@H](C)[C@@H]2[C@@H](OC(=O)Cc2ccc(O)cc2)C1` (some centres undefined), the figure is -2.6% [at 28 µM] (inactive); as for `Cc1cc(N2CCOCC2)ccc1Nc1nc(NC2CCCCC2)c2[nH]cnc2n1`, 19.8% (inactive); as for `COc1nc(C)cnc1NS(=O)(=O)c1cccnc1-c1ccc(-c2nnco2)cc1`, -9.48% (inactive).

Turning to `COCCN1CCN(Cc2ccc(-c3n[nH]c4c3C(=O)c3c(NC(=O)NN5CCOCC5)cccc3-4)cc2)CC1`, the “activity change, negative = inhibition” value is 14.5% (inactive). Still for that read-out and setting: the value for `CC(=O)OC/C(=C/C(=O)O)CC[C@@H]1C(C=O)=CC[C@@H]2C(C)(C)CCC[C@@]12C` was -0.992% (inactive); that for `CC1CC(C(O)C(C)(C)O)OC2CC3(C)C4(C)CCC5C(C)(C)C(=O)CCC5(C)C4CCC3(O)C12O` (centres undefined) was 17.4% [at 28 µM] (inactive). Still for that read-out and setting: the value for `Nc1ncnc2c1c(-c1cnc3[nH]ccc3c1)nn2C1CCCC1` was 6.45% (inactive). For the compound `CS(=O)(=O)c1ccc([C@H](CC2CCCC2)C(=O)Nc2nccs2)cc1`, the “activity change, negative = inhibition” value is 11.2% (inactive). On the same count and under the same terms, as for `CC(=O)OC1CC2(C)C3=CCC4(C)C5C(O)C(O)C(C(C)C)C5(C)CCC4(C)C3CCC2C(C)(C)C1OC1OC(CO)C(O)C(O)C1O` (centres undefined), the figure is 15.7% [at 16.9 µM] (inactive). On the same count and under the same terms, the value for `COC(=O)Nc1nc2ccc(C(=O)c3ccc(F)cc3)cc2[nH]1` was 2.89% (inactive); that for `C/C1=C\C[C@H](O[C@@H]2O[C@H](CO)[C@@H](O)[C@H](O)[C@H]2O)/C(C)=C/[C@H]2OC(=O)[C@H](C)[C@@H]2CC1` was 4.89% [at 28 µM] (inactive); that for `C=C1CC[C@@H](O)[C@]2(C)C[C@H]3OC(=O)C(=C)[C@H]3CC12` (some centres undefined) was 8.77% (inactive).

For the compound `COc1cc(CCO)ccc1O[C@@H]1O[C@H](CO)[C@@H](O)[C@H](O)[C@H]1O`, the “activity change, negative = inhibition” value is -19.2% (inactive).

Take `COc1cc(O)cc2c1C(=O)OC(C)CCCCCCC2` (centres undefined): the “activity change, negative = inhibition” value was 17.4% (inactive). For `Cc1cc(Nc2nc(N[C@@H](C)c3ncc(F)cn3)ncc2Cl)n[nH]1`, the Potency entry is “inactive”. Take `Cc1ccc2nc(NC(=O)CSc3nc4c(c(=O)n3-c3ccccc3)SCC4)sc2c1`: the “activity change, negative = inhibition” value is -11.1% (inactive).

On to `CN1CCc2nc(C(=O)N[C@@H]3C[C@@H](C(=O)N(C)C)CC[C@@H]3NC(=O)C(=O)Nc3ccc(Cl)cn3)sc2C1`, for which the “activity change, negative = inhibition” value is -8.97% (inactive).

Take `COc1ccc2nc3n[nH]c(C)c3c(NCCOCCO)c2c1`: the “activity change, negative = inhibition” value was 10.5% (inactive). On the same count and under the same terms, as for `COC(=O)C[C@H]1C(C)(C)[C@H](OC(=O)C(C)C)[C@@]2(O)C(=O)[C@]1(C)C1CC[C@]3(C)C(CC(=O)O[C@H]3c3ccoc3)[C@]13O[C@@H]32` (some centres undefined), the figure is 12.4% [at 16.9 µM] (inactive); as for `CC1=C(CO)CC(C(C)C2CCC3C4CC=C5CC(OC6OC(COC7OC(CO)C(O)C(O)C7O)C(O)C(O)C6O)CC(O)C5(C)C4CCC23C)OC1=O` (centres undefined), -1.31% [at 16.9 µM] (inactive); as for `C=C1CC23CC(=O)C4C(CO)(CO)CCCC4(C)C2CCC1C3` (centres undefined), 9.49% (inactive). Still for that read-out and setting: the value for `COc1ccccc1-c1ccc(-c2cn(C(=O)N3CCCCC3Cc3ccccc3)nn2)cc1` (centres undefined) was 2.13% (inactive); that for `CC(C)CNc1ccnc(NCc2csc(-c3ccccc3)n2)n1` was 49.4% (inactive); that for `C/C=C1\[C@H](O[C@@H]2O[C@H](CO)[C@@H](O)[C@H](O)[C@H]2O)OC=C(C(=O)OC)[C@H]1CC(=O)OC` was 5.2% [at 28 µM] (inactive). Same read-out and setting: the value for `NC(=O)c1cccc2cn(-c3ccc([C@@H]4CCCNC4)cc3)nc12` was -11.5% (inactive); that for `COCCCOc1ccnc(CS(=O)c2nc3ccccc3[nH]2)c1C` (centres undefined) was 13% (inactive). For the compound `CCOC(=O)C1=C(C)NC2=C(C(=O)CC(C)(C)C2)C1c1ccc(-c2ccccc2)cc1` (centres undefined), the “activity change, negative = inhibition” value was -11.1% (inactive). The same measure, in the same setting: as for `CC(C)[C@@H](c1ccc(C(F)(F)F)cc1CN(Cc1cc(C(F)(F)F)cc(C(F)(F)F)c1)c1nnn(C)n1)N1CCC(C(=O)O)CC1`, the figure is 3.49% (inactive); as for `C[C@@H]1CC[C@]2(C(=O)OC3OC(CO)C(O)C(O)C3O)CC[C@]3(C)C(=CCC4[C@@]5(C)CC[C@H](O)[C@](C)(C(=O)O)C5CC[C@]43C)C2[C@]1(C)O` (some centres undefined), 13.8% [at 16.9 µM] (inactive); as for `COc1c2c(c(C)c3c1C(=O)OC3)O[C@@]1(C)CC(O)C(C(C)(C)O)[C@](C)(CCC(=O)O)[C@H]1C2` (some centres undefined), 1.89% [at 28 µM] (inactive). Still for that read-out and setting: as for `CC(C)CN(C[C@@H](O)[C@H](Cc1ccccc1)NC(=O)O[C@@H]1CO[C@H]2OCC[C@H]21)S(=O)(=O)c1ccc(N)cc1`, the figure is -10.8% (inactive); as for `C[C@@H]1C[C@@H]([C@@H](O)C(C)(C)O)O[C@H]2C[C@@]3(C)C(=C12)C[C@H](O)[C@H]1[C@@]2(C)CCC(=O)C(C)(C)C2CC[C@@]13C` (some centres undefined), -0.164% [at 28 µM] (inactive).

The values are drawn from PubChem BioAssay (NCATS).
